Pf Dd2 inh = inhibitors of Plasmodium falciparum Dd2 growth; P. falciparum Dd2 growth, SYBR Green, 72 h; Potency, µM (highest dose often 28.9 µM), hits mostly inhibitors; 120,000 compounds, 4.3% hits; AID 1347417; active means well fitted inhibition curve with a large enough effect; further: nearly all actives have a fitted effect of over 65% in size
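Readout: SYBR Green fluorescence, 485 nm excitation, 535 nm emission, after ~16 h lysis at 37C. Before that, Dd2-infected red cells (2.5% hematocrit) grew 72 h with compound, 29 uM top final concentration.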
Hits are given with their value; 0 = inactive. This excerpt belongs to a sample that is enriched for hits.

SMILES	Pf Dd2 inh
CCN(CC)C(=O)N1CCC(n2c(C)cnc2C2CCOCC2)CC1	0
COc1cccc(CN2CCCCCNC(=O)[C@@H]3CCC[C@@H]32)c1OC	0
Cc1cc(C)n(CCC(=O)N2C[C@@H](CO)[C@H](c3nc(C)no3)C2)n1	0
Cc1nn(-c2ccc(C(C)(C)C)cc2)c(C)c1[C@@H]1C=C[C@@H](NC(=O)CCCC(=O)O)C1	0
O=C(CCC1CCCN(Cc2cccn2-c2nccs2)C1)Nc1ccccc1F (configuration not stated)	7.1µM
CC(C)C(=O)NCC1CN(Cc2ccccc2)C(=O)c2c(ccnc2-c2ccc(OCC(=O)O)cc2)O1 (configuration not stated)	1.1µM
O=C(NCCN1CCCC1)C1Cn2cccc2C(=O)N1Cc1ccccc1 (configuration not stated)	0
O=S(=O)(c1ccc(F)cc1)N1CCC(OC2CCN(Cc3ccccc3)CC2)CC1	0
CCCn1c(C)cnc1CC1CCN(C(=O)NC)C1 (configuration not stated)	0
COc1cccc(-c2cccc(-c3nc(C4CCOCC4)nn3CCO)c2)c1	0
CCOC(=O)C[C@@H]1C[C@@H](C(C)C)[C@H](CNS(=O)(=O)c2ccc(OC)cc2)C=C1C	0
Cc1ccccc1-c1nc2cc(NC(=O)Cc3ccc(Cl)cc3)ccc2o1	0
O=C(CCC1CCN(c2cc(NC3CC3)ncn2)CC1)N1CCN(c2ccccc2F)CC1	0
COc1ccc(NC(=O)N2CCc3c(C(=O)NCCN4CCCCCC4)cccc32)cc1	2.8µM
CCCN1C(=O)c2[nH]nc(-c3ccccc3O)c2C1c1ccc(OCc2ccccc2)c(OC)c1 (configuration not stated)	10µM
FC(F)(F)CN1C2CCC1CN(c1ncc(C(F)(F)F)cn1)C2	0
COCCCNC(=O)c1[nH]c2cc(OC)ccc2c1Sc1ccc(C)cc1	0
Cc1ccc(NC(=O)Cn2c(N3CCC(C)CC3)nc(C)cc2=O)c(C)c1	0
CC(=O)N1CCC2(CC1)OC(=O)C(C)=C2C(=O)Nc1ccccc1C(F)(F)F	0
Cc1cn2nc(C(=O)N3CCC(NC(=O)Cc4ccc(Cl)cc4)CC3)cc2c(=O)[nH]1	2.5µM
Cc1noc(-c2cn(C3CCN(C(=O)COc4ccccc4)C3)nn2)n1 (configuration not stated)	0
COc1ccc2cc(C(=O)N3CCC(Cc4ccc(C(=O)NC5CC5)cc4)CC3)[nH]c2c1	4.5µM
O=C(C1CC1)N(C1CCOCC1)C1CCN(S(=O)(=O)c2ccc(F)c(Cl)c2)CC1	10µM
CNC(=O)c1cn2c(n1)CN(C(=O)OCc1ccccc1)CC2	0
COc1cccc(CN2C(=O)OC3(CCN(Cc4ccccc4OC)CC3)C2(C)c2cccnc2)c1 (configuration not stated)	1.1µM
SMILES	Pf Dd2 inh
COc1ccc(-c2nc3c(c(=O)[nH]2)CCN(C(=O)c2nccc4ccccc24)C3)cc1	5.01µM
COC(=O)c1cc2sccc2n1Cc1ccc(F)cc1	0
Cc1cccc(C(=O)N2CCC3(CC2)CC(CC(=O)NC2CC2)CCO3)c1 (configuration not stated)	0
O=C(c1ccoc1)N1CCCC(c2nc(C3CCOCC3)no2)C1 (configuration not stated)	0
COc1cc(=O)n2c(c1C(=O)Nc1ccc(F)cc1F)CCCC2	0
O=C(O)c1cccc(-c2cnc3ccccc3c2)c1	0
O=S(=O)(c1ccccc1)N1CCC(n2cnnc2C2CC2)CC1	0
O=C(O)CCC(=O)N1CCC2(Cc3ccccc3N(C(=O)c3ccc(Cl)cc3)C2)C1 (configuration not stated)	0
O=C(NCCc1ccco1)C1CC(=O)N(c2n[nH]c3cccc(F)c23)C1 (configuration not stated)	0
Cc1ccccc1-c1nccc2c(=O)cc(-c3ccncc3)oc12	0
CCOc1ccc(C2c3c(oc4ccc(C)cc4c3=O)C(=O)N2CCCN(C)C)cc1OC (configuration not stated)	0
CCC(=O)N1Cc2ccccc2CC2(CCCN2Cc2ccc(OC)cc2)C1 (configuration not stated)	0
Cc1ccc(CNC(=O)N2CCCCCCN(C)C(=O)[C@@H]3CCC[C@@H]32)cc1	0
Cc1cn2nc(C(=O)N3CCC(NC(=O)Cc4ccccc4C)CC3)cc2c(=O)[nH]1	0
CCCCN(CCC(=O)NCCCOC)C(=O)c1ccoc1	0
c1cncc(-c2cc(-c3cccc(N4CCOCC4)c3)cn3cncc23)c1	0
COc1ccc(C)cc1NC(=O)c1oc2ccc(S(=O)(=O)N3CCOCC3)cc2c1C	0
Cc1cccc(N2CCN(C(=O)c3cn(CC(C)C)c(=O)c4c3c3ccccc3n4C)CC2)c1C	11µM
CN1CCC(C2CCN(C(=O)NC3CCCC3)C2)CC1 (configuration not stated)	0
COc1ccc(CNC(=O)C[C@@H]2CCNC[C@@H]2Cc2cc(-c3ccc(OC)cc3)on2)cc1	0
CCOC(=O)c1ccc(NC(=O)Cc2noc3ccc(C)cc23)cc1	0
Cn1c(=O)c2c(-c3cccc(Br)c3)n(CCO)cc2n(C)c1=O	0
